ChEMBL document CHEMBL3433997, “St. Jude Leishmania screening dataset” (2016)

What was measured:
Assay type in all cases: functional
[1] = target: Solute carrier family 2, facilitated glucose transporter member 1 (Homo sapiens) (UniProt P11166); assay: ST_JUDE_LEISH: Cytotoxicity at 2uM final concentration against transgenic Leishmania Mexicana promastigotes LmGLUT1 that are glucose transport deficient and complemented with the human glucose transporter GLUT1. Activity is measured by DNA content using SYBR green in vitro
Solute carrier family 2, facilitated glucose transporter member 1 (Homo sapiens), sequence (P11166 whole entry): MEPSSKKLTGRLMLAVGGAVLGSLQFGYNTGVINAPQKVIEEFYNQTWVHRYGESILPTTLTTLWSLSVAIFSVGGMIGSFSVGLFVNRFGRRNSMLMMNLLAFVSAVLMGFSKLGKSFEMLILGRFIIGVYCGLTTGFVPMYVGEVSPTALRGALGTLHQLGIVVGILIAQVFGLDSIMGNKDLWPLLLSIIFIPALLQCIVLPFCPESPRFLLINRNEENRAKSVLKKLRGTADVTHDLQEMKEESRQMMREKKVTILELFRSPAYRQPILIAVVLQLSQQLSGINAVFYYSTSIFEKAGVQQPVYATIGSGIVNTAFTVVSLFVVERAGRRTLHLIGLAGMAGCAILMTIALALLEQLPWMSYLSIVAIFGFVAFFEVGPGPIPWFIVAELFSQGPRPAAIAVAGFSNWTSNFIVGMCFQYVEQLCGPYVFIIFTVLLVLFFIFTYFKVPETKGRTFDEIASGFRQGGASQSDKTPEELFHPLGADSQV

[2] = target: Hexose transporter 1 (Plasmodium falciparum) (UniProt O97467); assay: ST_JUDE_LEISH: Cytotoxicity at 2uM final concentration against transgenic Leishmania Mexicana promastigotes LmPfHT that are glucose transport deficient and complemented with the Plasmodium falciparum hexose transporter. Activity is measured by DNA content using SYBR green in vitro
[3] = target: Glucose transporter (Leishmania mexicana) (UniProt O61059); assay: ST_JUDE_LEISH: Cytotoxicity at 2uM final concentration against transgenic Leishmania Mexicana promastigotes LmGT2 that are glucose transport deficient and complemented with the L. Mexicana glucose transporter 2. Activity is measured by DNA content using SYBR green in vitro

Q: `CCOc1ccccc1NC(=O)Nc1ccc2c(c1)CCN(C1CCC1)CC2` was tested. Which inhibition [1] did it give?
A: 9.64%

Q: And the inhibition [2]?
A: 6.1%

Q: What about the inhibition [3] of the same compound?
A: 10.2%

Q: For `CN1CCN(c2ccc(Cl)cc2NC(=O)C2COc3ccccc3O2)CC1` (centres undefined), which inhibition [1] is on record?
A: 0.88%

Q: What about the inhibition [2] of the same compound?
A: 1.77%

Q: And the inhibition [3]?
A: -1.34%

Q: `CC(=O)Nc1ncc(C(=O)Nc2ccc(-c3cccc(-c4nc5cc(C(F)(F)F)ccc5[nH]4)c3)cc2)s1` was tested. Which inhibition [1] did it give?
A: -2.18%

Q: What about the inhibition [2] of the same compound?
A: -2.1%

Q: What about the inhibition [3] of the same compound?
A: -2.74%

Q: How did the inhibition [1] turn out when `COc1ccc(CNCc2cccc(-c3ccc(-c4nc5cccc(C)c5[nH]4)cc3)c2)cc1` was run?
A: 14%

Q: What about the inhibition [2] of the same compound?
A: 9.73%

Q: What about the inhibition [3] of the same compound?
A: 7.5%

Q: What does the source list for `CCCCCN(C(=O)Nc1cc(C(F)(F)F)cc(C(F)(F)F)c1)C(C)c1nc2ccccc2c(=O)n1CC` (centres undefined)?
A: inhibition [1]: -0.28%; inhibition [2]: 1.02%; inhibition [3]: 6.73%

Q: For `CC(=O)Oc1c(Cl)c(C)nc(C)c1-c1ccc(Oc2ccc(Cl)cc2)cc1`, which inhibition [1] is on record?
A: 9.11%

Q: And the inhibition [2]?
A: 9.67%

Q: What about the inhibition [3] of the same compound?
A: 4.45%

Q: For `CC(C)N1CCC(NC(=O)N2CCCN(c3ncnc4cc(-c5ccc(Cl)cc5)sc34)CC2)CC1`, which inhibition [1] is on record?
A: -0.49%

Q: And the inhibition [2]?
A: 0.6%

Q: And the inhibition [3]?
A: -3.09%

Q: What does the source list for `COc1ccc2nccc(N(C)CC3(O)CCN(CCc4ccc5c(c4)OCCO5)CC3)c2n1`?
A: inhibition [1]: 0.49%; inhibition [2]: 0.73%; inhibition [3]: 2.16%

Q: Which results are given for `O=C(NCC1CCC(C(=O)NCc2cccc(C(F)(F)F)c2)CC1)c1ccc(O)c(-c2ccc(Cl)c(Cl)c2)c1` (centres undefined)?
A: inhibition [1]: 0.99%; inhibition [2]: 2.82%; inhibition [3]: 2.98%

Q: What does the source list for `O=C(Nc1ccc(F)c(C(F)(F)F)c1)N[C@H]1CCN(CCCCCNC(=O)C2CC2c2ccc(Cl)c(Cl)c2)C1` (some centres undefined)?
A: inhibition [1]: -0.22%; inhibition [2]: -0.44%; inhibition [3]: -2.52%

Q: For `CCC(C)Oc1ccc(CCCON2C(N)=NC(N)=NC2(C)C)cc1` (centres undefined), which inhibition [1] is on record?
A: 12.6%

Q: What about the inhibition [2] of the same compound?
A: 20.2%

Q: What about the inhibition [3] of the same compound?
A: 13.8%

Q: Which results are given for `COc1ccc2c(c1)S(=O)(=O)N=C(N1CCCC1c1ccc(Cl)c(Cl)c1)N2C` (centres undefined)?
A: inhibition [1]: -1.4%; inhibition [2]: -0.89%; inhibition [3]: -1.05%

Q: For `CC(C)c1cc(Oc2c(I)cc(CCCc3ncc[nH]3)cc2I)ccc1O`, which inhibition [1] is on record?
A: 9.35%

Q: What about the inhibition [2] of the same compound?
A: 9.42%

Q: And the inhibition [3]?
A: 6.8%

Q: `CCc1ccc(NC(=O)c2ccc(CN3CCCN(Cc4cccc(Cl)c4)CC3)cc2)cc1` was tested. Which inhibition [1] did it give?
A: 1.47%

Q: What about the inhibition [2] of the same compound?
A: 2.69%

Q: What about the inhibition [3] of the same compound?
A: 2.29%

Q: Which inhibition [1] does the source give for `CCCCN(CCCC)CCNC(=O)c1cc(OC(F)(F)F)ccc1O` here?
A: 1%

Q: And the inhibition [2]?
A: 0.8%

Q: And the inhibition [3]?
A: 0.03%

Q: With `Cc1ccc(C)c(NC(=O)NC2CCN(c3ccnc(Nc4ccc(F)cc4)n3)C2)c1` (centres undefined) as the compound, how does the inhibition [1] read?
A: -2.45%

Q: And the inhibition [2]?
A: -0.78%

Q: And the inhibition [3]?
A: -1.79%

Q: Which inhibition [1] does the source give for `O=C(c1cccc(-c2ccc(-c3nc4cc(C(F)(F)F)ccc4[nH]3)cc2)c1)N1CCCCC1CN1CCC(O)C1` (centres undefined) here?
A: 0.99%

Q: What about the inhibition [2] of the same compound?
A: 1.44%

Q: What about the inhibition [3] of the same compound?
A: 2.26%

Q: How did the inhibition [1] turn out when `O=C(/C=C/c1ccc(C(F)(F)F)cc1)NCCCCCN1CCCN(C(=O)Nc2ccc(Cl)c(C(F)(F)F)c2)CC1` was run?
A: -0.16%

Q: And the inhibition [2]?
A: 0.4%

Q: What about the inhibition [3] of the same compound?
A: 0.66%

Q: Which inhibition [1] does the source give for `N=C(N)NN=Cc1c2ccccc2c(Cl)c2cc(Cl)ccc12` here?
A: 62.5%

Q: And the inhibition [2]?
A: 26.4%

Q: What about the inhibition [3] of the same compound?
A: 29.3%

Q: For `O=C(COc1ccccc1)NC1CCN(c2ccnc3cc(Cl)ccc23)C1` (centres undefined), which inhibition [1] is on record?
A: 0.14%

Q: And the inhibition [2]?
A: 1%

Q: And the inhibition [3]?
A: 1.75%

Q: How did the inhibition [1] turn out when `Cc1nc2ccc(-c3ccc(OC(F)(F)F)cc3)cc2c(O)c1C#N` was run?
A: -2.1%

Q: What about the inhibition [2] of the same compound?
A: 0.11%

Q: And the inhibition [3]?
A: -1.44%

Q: How did the inhibition [1] turn out when `CCN(CC)CCCC(C)Nc1c2cc(OC)ccc2nc2cc(Cl)c([N+](=O)[O-])cc12` (centres undefined) was run?
A: 1.29%

Q: And the inhibition [2]?
A: 0.73%

Q: And the inhibition [3]?
A: 0.82%

Q: Which results are given for `CCc1ccc(S(=O)(=O)Nc2cccc(CCN3CCC(N4CCCCC4)CC3)c2)cc1`?
A: inhibition [1]: 1.95%; inhibition [2]: 1.48%; inhibition [3]: -0.34%

Q: How did the inhibition [1] turn out when `COc1ccc2nccc(NCC3(O)CCN(CCc4ccc5c(c4)OCCO5)CC3)c2n1` was run?
A: 4.99%

Q: What about the inhibition [2] of the same compound?
A: 4.58%

Q: What about the inhibition [3] of the same compound?
A: 0.15%

Q: Which inhibition [1] does the source give for `CC(NC(=O)c1ccc(O)c(-c2ccc(Cl)c(Cl)c2)c1)C(=O)NCCN1CCOCC1` (centres undefined) here?
A: 1.85%

Q: What about the inhibition [2] of the same compound?
A: 2.13%

Q: What about the inhibition [3] of the same compound?
A: 3.62%

Q: How did the inhibition [1] turn out when `Clc1ccc(-c2cc(-c3csc(Nc4ccncc4)n3)on2)cc1` was run?
A: 1.41%

Q: And the inhibition [2]?
A: 5.17%

Q: What about the inhibition [3] of the same compound?
A: 1.32%

Q: What does the source list for `S=C(NCCc1ccccc1)Nc1ccc2ncsc2c1`?
A: inhibition [1]: -0.85%; inhibition [2]: 1.14%; inhibition [3]: -0.73%

Q: Which results are given for `Fc1ccc(-c2nc(NCc3cccc(C(F)(F)F)c3)nn2-c2cccc(C(F)(F)F)c2)cc1C(F)(F)F`?
A: inhibition [1]: 1.81%; inhibition [2]: 1.48%; inhibition [3]: 2.56%

Q: What does the source list for `FC(F)(F)c1cc(CNCCCNc2nc3ccncc3[nH]2)ccc1Cl`?
A: inhibition [1]: 1.9%; inhibition [2]: 1.51%; inhibition [3]: 0.35%

Q: Which results are given for `CC(=O)N(C)c1cccc(CNc2cc(C)nc(Nc3ccc(C)cc3)n2)c1`?
A: inhibition [1]: 4.41%; inhibition [2]: 4.95%; inhibition [3]: 0.91%

Q: With `CN1CCC(C(=O)Nc2cccc(-c3ccc(-c4nc5cc(C(F)(F)F)ccc5[nH]4)cc3)c2)CC1` as the compound, how does the inhibition [1] read?
A: 4.82%

Q: What about the inhibition [2] of the same compound?
A: 2.75%

Q: What about the inhibition [3] of the same compound?
A: 3.82%

Q: For `Cc1ccc(O)c(C(=O)c2cc(C(=O)Nc3ccccc3C)c(=O)n(-c3ccccc3C)c2)c1`, which inhibition [1] is on record?
A: 4.62%

Q: What about the inhibition [2] of the same compound?
A: 3.71%

Q: And the inhibition [3]?
A: 1.81%

Q: Which inhibition [1] does the source give for `Cc1cc(-c2ccc(O)c(CNC3CCCCC3)c2)cnc1N` here?
A: 0.43%

Q: And the inhibition [2]?
A: 10.3%

Q: What about the inhibition [3] of the same compound?
A: 0.95%
